# BAZ2B block: BAZ2B (human) inhibition; Q9UIF8; AlphaScreen BAZ2B-H3K14Ac peptide displacement; Potency, µM (doses to about 114 µM), inactives show top-dose activity change, negative = inhibition, usual class: inhibitors; hit rate 4.4% among 360,000; note: % is set by controls: 0 for no effect and ±100 for the full control effect; nearly all actives have a fitted effect of over 60% in size
#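 Compounds, titrated to a top concentration of 110 uM, were incubated 30 min at room temperature with preformed BAZ2B/acetyl-K14 H3 peptide complex (50 nM each). Proximity signal was measured by AlphaScreen after 20 min with beads.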
# JMJD2A Tudor inh: inhibitors of human JMJD2A Tudor domain. AlphaScreen JMJD2A-Tudor / H3K4me3 peptide binding. Potency, µM (top dose mostly 114 µM), without a hit: at the top dose activity change, negative = inhibition, most hits filed as inhibitors. hit rate 4.4% among 390,000; note: % is set by controls: 0 for no effect and ±100 for the full control effect; nearly all actives have a fitted effect of over 50% in size
# G9a block: blocks human histone lysine methyltransferase G9a; Q96KQ7; G9a H3K9 monomethylation, AlphaScreen, 2 h; Potency, µM (series often up to 102 µM), without a hit: at the top dose activity, negative = inhibition, usual class: inhibitors; hit rate 8.8% among 350,000; AID 504332; note: % is set by controls: 0 for no effect and ±100 for the full control effect; nearly all actives have a fitted effect of over 75% in size
#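 Methyltransferase reactions run at room temperature for 2 h (20 nM enzyme, 500 nM biotin-H3K9 peptide, 20 uM SAM) after a 15 min compound preincubation; product detected by AlphaScreen beads and anti-H3K9me1 antibody.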
# GLS inhibitor: glutaminase GLS (human) inhibition | O94925 | GLS enzymatic activity, qHTS titration | Potency, µM (titrated, usually from 45.5 µM), without a hit: at the top dose activity change, negative = inhibition, actives largely listed as inhibitors | hit rate 0.21% among 410,000; note: % is set by controls: 0 for no effect and ±100 for the full control effect
# Target sequence (O94925 whole entry, looked up): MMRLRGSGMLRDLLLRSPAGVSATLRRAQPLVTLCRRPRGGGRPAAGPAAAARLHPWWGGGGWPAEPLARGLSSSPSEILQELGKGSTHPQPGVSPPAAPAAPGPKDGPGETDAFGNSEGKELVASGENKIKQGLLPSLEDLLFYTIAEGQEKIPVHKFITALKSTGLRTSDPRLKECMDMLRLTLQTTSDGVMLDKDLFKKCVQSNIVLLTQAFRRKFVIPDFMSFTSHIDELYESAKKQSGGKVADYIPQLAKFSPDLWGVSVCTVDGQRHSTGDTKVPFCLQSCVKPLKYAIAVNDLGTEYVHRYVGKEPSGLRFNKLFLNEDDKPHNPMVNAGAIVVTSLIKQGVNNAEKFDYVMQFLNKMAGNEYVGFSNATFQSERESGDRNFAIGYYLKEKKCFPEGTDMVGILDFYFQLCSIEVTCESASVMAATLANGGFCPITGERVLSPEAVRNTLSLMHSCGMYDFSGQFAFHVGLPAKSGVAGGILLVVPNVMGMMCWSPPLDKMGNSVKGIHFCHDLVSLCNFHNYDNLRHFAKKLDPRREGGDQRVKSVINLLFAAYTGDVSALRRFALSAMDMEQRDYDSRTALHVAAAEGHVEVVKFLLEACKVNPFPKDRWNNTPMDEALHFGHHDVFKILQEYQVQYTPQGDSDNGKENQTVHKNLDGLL
#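 Coupled fluorescence readout: glutamate oxidase/HRP/Amplex Red detect glutamate formed by hKGA from L-glutamine (1 mM solution added). Buffer 45 mM KH2PO4 pH 8.2, 0.02% Tween-20; reads at t0 and 30 min RT.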
# HP1b chromo inh: blocks HP1-beta chromodomain binding to methylated histone tails. P83916. AlphaScreen HP1-beta / biotin-H3K9me3 peptide binding. Potency, µM (titrated, usually from 114 µM), for the others: top-dose activity change, negative = inhibition, hits mostly inhibitors. hit rate 0.56% among 390,000; note: nearly all actives have a fitted effect of over 70% in size
#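 AlphaScreen: HP1-beta (50 nM) preformed 30 min with biotin-H3(1-18)K9me3 peptide (50 nM) in PBS pH 7.4, 0.01% Tween-20. Compound added for 30 min at RT, then streptavidin donor/nickel chelate acceptor beads (10 ug/mL) for 30 min.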
# An asterisk follows results filed as active; ? = inconclusive; . = not tested or not shown; [ ] = remark or other dose. In the library only some 10% were active in any assay of this set; here they are far more common. Calls come from the whole dose curve; as a rule, active = well fitted curve in the direction sought with a large enough effect; inconclusive = small, poorly fitted or top-dose-only effect, or another doubt; inactive = no such curve, though single readings can be large; an effect the other way counts as inactive or inconclusive. Potency is the fitted concentration of half-maximal effect.
SMILES,BAZ2B block,JMJD2A Tudor inh,G9a block,GLS inhibitor,HP1b chromo inh
Sc1oc(-c2ccccc2)cc1C=Nc1ccccc1,20µM*,20µM*,0.89µM*,-3%,?
CC(OC(=O)c1cccnc1SCc1cc(=O)n2ccccc2n1)c1ccccn1 (stereo not given),-33%,-4%,50µM*,3%,19%
O=C(COc1ccc(Br)cc1F)N1CCN(c2ncccn2)CC1,-6%,0%,-2%,-2%,24%
COc1ccccc1N1CCN(/N=C/c2c(C)nn(-c3ccccc3)c2C)CC1,28µM*,40µM*,?,23%,18µM*
COc1cc(C2c3sc(=O)[nH]c3SC3C4CCC(C4)C23)ccc1O (stereo not given),?,?,13µM*,3%,?
COc1ccccc1Nc1nc(N)nc(CSC(=S)N2CCCCC2C)n1 (stereo not given),-27%,-28%,4%[59 µM],8%,-1%
COc1cccc(C(=O)NCC2CCN(c3ccc(S(=O)(=O)N4CCOCC4)cc3)CC2)c1,8%,1%,10%,-8%,9%
COc1cc(NC(=O)Nc2ccccc2)c(OC)cc1NC(=O)CN1CCCCC1,50µM*,40µM*,4%[12.7 µM],18%,?
COc1cc(Cl)ccc1NC(=O)COc1ccccc1C(=O)N1CCN(c2ccc(O)cc2)CC1,-6%,?,10µM*,29%,?
N#Cc1c(/N=C/C=C/c2ccccc2)sc2c1CCCC2,22µM*,45µM*,?,?,18µM*
COc1c(C)cc(C(=O)C2CCCN(C(=O)CCc3scnc3C)C2)cc1C (stereo not given),3%,-12%[11.4 µM],.,9%,36%
C[C@H](Cc1ccc(O)c(O)c1)[C@@H](C)Cc1ccc(O)c(O)c1,.,.,0.79µM*,.,.
COc1cc(OC)c(C#N)c(S(=O)(=O)Cc2ccccc2)c1,-39%,-17%,-6%[59 µM],8%,15%
Fc1ccc(NC(=S)NCCN2CCOCC2)cc1,-27%,-17%,-22%,0%,-18%
Cc1ccc(S(=O)(=O)Nc2cc(C(=O)N3CCOCC3)ccc2N2CCCCC2)cc1,-33%,-21%,33%[0.501 µM],11%,26%
Clc1nc(Cl)nc(-c2cn(-c3ccccc3)c3ccccc23)n1,?,79µM*,13µM*,0%,18%
O=S(=O)(c1cccs1)N1CN(CC2CCCO2)c2nc3ccccc3nc21 (stereo not given),-5%,-24%,?,1%,13%
O=C(O)[C@H](Cc1ccccc1)NC(=O)N1CCCCCC1,7%,5%,12%,-8%,32%
COc1ccc(NC(=O)c2ccc(-c3ccccc3Cl)o2)cc1,-4%,-7%,79µM*,3%,28%
COc1ccc(NC(=O)CN(C)C(=O)c2cc(-c3cccs3)nn2-c2ccccc2)cc1,-5%,-21%,50µM*,-3%,5%
CC12CCC(C(=O)N(CCCN3CCN(Cc4ccccc4)CC3)C1=O)C2(C)C (stereo not given),50µM*,?,?,-12%,5%
COc1ccc(NS(=O)(=O)c2cccc(C(=O)NNC(=O)c3ccc(NC(C)=O)cc3)c2)cc1,-4%,-5%,-13%,14%,18%
Cc1nonc1C(=O)N/N=C/c1ccc(O)c(O)c1,-36%,7.1µM*,45µM*,?,-31%
CCOC(=O)N1CCN(C(=O)CNC(=O)Cn2cnc3ccccc3c2=O)CC1,-2%,-1%,-37%,10%,12%
O=C(Cc1ccc([N+](=O)[O-])cc1)Nc1ccc(Cl)cc1,-12%,-12%,40µM*,-5%,31%
SMILES,BAZ2B block,JMJD2A Tudor inh,G9a block,GLS inhibitor,HP1b chromo inh
CN(C)CCCN1C(=O)c2oc3ccc(Cl)cc3c(=O)c2C1c1cccnc1 (stereo not given),-32%,-8%,50µM*,-6%,21%
COc1ccc(NC(=O)CN(C)C(=O)c2cc3c(s2)CCC3)cc1,6.3µM*,14µM*,13µM*,-32%,13µM*
COC(=O)c1ccc(N=Nc2ccccc2)cc1,13µM*,?,40µM*,-1%,?
CCOC(=O)Cn1c(=NC(=O)CSC(C)=O)sc2cc(OC)ccc21,15%,-17%,-40%[12.7 µM],1%,15%
COc1ccc(C2=NCCc3cc(OC)c(OC)cc32)cc1,-5%,-1%,19%[59 µM],-1%,15%
CCOC(=O)C1(Cc2cccc(Cl)c2)CCCN(C(=O)c2ccnn2C)C1 (stereo not given),-11%,-11%,-5%,1%,9%
Cc1cc(C)c2c(=O)n(CC(=O)NC3CCCC3)sc2n1,79µM*,2.2µM*,0.5µM*,20%,8.9µM*
CCOc1cc(C(c2c(C)[nH][nH]c2=O)c2c(C)[nH][nH]c2=O)cc([N+](=O)[O-])c1O,-35%,-24%,6%[0.501 µM],23%,-14%
COCCNC(=O)C1CCC(=O)N1S(=O)(=O)c1ccc(C)cc1 (stereo not given),-1%,-1%,2%,14%,1%
NC(=O)C1CCN(c2ccc(S(=O)(=O)N3CCCCC3)cc2[N+](=O)[O-])CC1,.,-18%,.,-17%,2%
O=C(COc1ccc(Cl)cc1[N+](=O)[O-])NC1CCCCC1,?,-32%,-51%,10%,7%
C[C@H](Oc1ccccc1)C(=O)N[C@@H]1C(=O)N2[C@@H]1SC(C)(C)[C@@H]2C(=O)O,.,.,24%[21.5 µM],-3%[20 µM],.
CCOC(=O)c1c(C)n(CC(O)c2ccccc2)c2ccc(O)cc12 (stereo not given),?,-25%,56µM*,15%,17%
COc1cc(N=Nc2ccc(C)cc2S(N)(=O)=O)c(C)cc1N,.,6.3µM*,.,?,20µM*
COc1cc2ccccc2cc1C(=O)Nc1cccc(-c2nc3cc(C)c(C)cc3o2)c1C,2%,7%,3.2µM*,2%,10%
O=C1CC(NCC2CCCO2)C(=O)N1c1ccc(Cl)cc1 (stereo not given),-14%,-14%,45µM*,-4%,24%
O=C(O)CSc1ncnc2nc[nH]c12,-2%,-18%,-29%[59 µM],-1%,34%
CCC(C)(C)n1nnnc1C(c1ccccn1)N1CCN(c2cccc(OC)c2)CC1 (stereo not given),-4%,-33%,20µM*,-11%,17%
Cc1[nH]c2ccccc2c1C(Nc1nccs1)c1ccncc1 (stereo not given),?,-18%,-17%[59 µM],2%,34%
Nc1cc(-c2ccc(Br)cc2)nn1S(=O)(=O)c1cccc2nsnc12,?,?,?,-7%,-13%
Cc1ccc(-n2ncc(C(=O)Nc3c(Cl)cccc3Cl)c2C2CCNCC2)cc1,11%[57.1 µM],-29%,-30%[59 µM],-9%,40%
CCOc1ccccc1N1CCN(C(=O)c2c(C)noc2C)CC1,-1%,1%,-13%[59 µM],3%,31%
CCOc1ccc(CNC(=O)c2ccc(Sc3ccc(Cl)cc3)c(NC(C)=O)c2)cc1OC,?,-15%,9%[59 µM],-6%,9%
O=C(COC(=O)CCc1nc2ccccc2c(=O)[nH]1)Nc1ccccc1,.,-9%,.,?,-18%
O=C(NCc1nnc(-c2nc3ccccc3[nH]2)o1)C1CCCCC1,.,-4%,.,.,.
CCn1c(C)c(C)c2cc(C(=O)N3CCN(c4ccccc4)CC3)ccc21,28µM*,45µM*,?,5%,?
